Source: PubChem BioAssay
Mtb UGM inh: blocks M. tuberculosis UGM enzyme; inhibition, % at 10 µM; purified UGM, fluorescence polarization probe displacement; actives 0.06% (n = 320,000); AID 504406; P9WIQ1; in the data active = inhibition above about 10%, passing the limit was not always enough; inconclusive = no clear call, values can overlap the other calls
Target sequence (P9WIQ1 whole entry, looked up): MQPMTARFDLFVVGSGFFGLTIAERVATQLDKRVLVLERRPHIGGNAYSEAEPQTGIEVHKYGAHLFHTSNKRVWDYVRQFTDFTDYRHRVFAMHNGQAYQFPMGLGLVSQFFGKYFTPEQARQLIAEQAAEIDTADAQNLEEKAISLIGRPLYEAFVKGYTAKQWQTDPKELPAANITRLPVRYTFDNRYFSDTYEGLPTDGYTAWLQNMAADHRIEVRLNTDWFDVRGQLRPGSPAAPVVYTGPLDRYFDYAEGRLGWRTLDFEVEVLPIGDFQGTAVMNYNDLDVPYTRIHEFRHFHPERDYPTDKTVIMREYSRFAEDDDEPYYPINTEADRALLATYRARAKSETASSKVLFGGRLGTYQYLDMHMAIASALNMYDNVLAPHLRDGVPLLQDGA
Rv3671c protease: inhibits the M. tuberculosis serine protease Rv3671c; P9WHR9; inhibition, % at 5.96 µM; actives 0.048% (n = 320,000); in the data active = inhibition above about 38%;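 note: extracellular domain of Rv3671c used as enzyme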
Mtb BioA inh: BioA (M. tuberculosis) enzyme inhibition; purified M. tuberculosis BioA enzyme, plate reader; inhibition, % at 9.99 µM; actives 0.096% (n = 360,000); in the data active = inhibition above about 40%; inconclusive = no clear call, values can overlap the other calls
FadD28 binding: inhibitors of Mycobacterium tuberculosis FadD28 bisubstrate binding; FadD28 bisubstrate probe binding, fluorescence polarization; inhibition, % at 12.5 µM; actives 0.22% (n = 360,000); in the data active = inhibition above about 8.5%, passing the limit was not always enough; inconclusive = no clear call, values can overlap the other calls
TcdB GH inh: inhibitors of Clostridioides difficile toxin B glycohydrolase | P18177 | TcdB glycohydrolase enzymatic assay, plate reader | inhibition, % at 9.99 µM | actives 0.24% (n = 350,000) | AID 652162; in the data active = inhibition above about 10%
RecA intein inh: inhibitors of M. tuberculosis RecA intein splicing | P9WHJ3 | cell-free RecA intein splicing, fluorescence | inhibition, % (concentration not given with the values) | actives 0.75% (n = 290,000) | AID 2221; in the data active = inhibition above about 30%; inconclusive = no clear call, values can overlap the other calls
GFP chromophore: counter-screen: blocks GFP chromophore formation | shares compounds with RecA intein inh | cell-free GFP chromophore formation, fluorescence | EC50, µM | actives 83% (n = 2,100) | AID 434968; call rule not given here
Of the large screens only hits and unclear results are named; the others gave an inactive call (follow-up assays come after a bar, where shown). An excerpt weighted towards active compounds, which were near 0.9% of everything screened.

Cc1ccc(NC2=C(Cl)C(=O)OC2OC(=O)c2ccco2)cc1 (stereo not given)	none
O=C(NNC(=O)c1ccc2ccccc2c1O)Nc1ccc(F)cc1	none
CC(=O)[C@@H]1[C@@H](C(=O)c2ccccc2)[C@]2(C(=O)Nc3ccccc32)[C@H]2C=Cc3cc(F)ccc3N12	none (no result: Mtb BioA inh, TcdB GH inh)
CCSc1nnc(NC(=O)c2nc(S(=O)(=O)Cc3ccc(F)cc3)ncc2Cl)s1	RecA intein inh 84.8 | GFP chromophore 20.7
Cc1onc(-c2c(Cl)cccc2Cl)c1C(=O)NC1CCCCC1	none
COCC(=O)N(C)C[C@@H]1Oc2cc(C#C[C@H](C)O)ccc2S(=O)(=O)N([C@H](C)CO)C[C@H]1C	none (no result: Mtb UGM inh, Rv3671c protease, FadD28 binding, RecA intein inh)
CC1=NN(c2ccc(Cl)c(C(=O)O)c2)C(=O)C1	RecA intein inh 95 (no result: Mtb BioA inh) | GFP chromophore 5.6
CCN(CC)c1ccc(/C=C2\C(=O)N(c3nnc(C)c(=O)[nH]3)N=C2C)cc1	RecA intein inh 81 | GFP chromophore 9.5
Cc1onc(-c2c(Cl)cccc2Cl)c1C(=O)N1C(C)CCCC1C (stereo not given)	RecA intein inh 81 | GFP chromophore inactive
CCOc1ccc(N=Nc2ccc(O)c3ncccc23)cc1	none (no result: Rv3671c protease)
Cc1ccc(CS(=O)(=O)c2ncc(Cl)c(C(=O)Nc3nnc(C(C)C)s3)n2)cc1	RecA intein inh 86.0 | GFP chromophore 3.7
COc1ccc(NC(=O)N(C)C[C@@H]2OCCCC[C@H](C)Oc3ccc(NS(=O)(=O)c4c(C)noc4C)cc3C(=O)N([C@@H](C)CO)C[C@H]2C)cc1	none (no result: Mtb UGM inh, Rv3671c protease, Mtb BioA inh, FadD28 binding, RecA intein inh)
Cn1c(=O)[nH]c(=O)c2c1nc([N+](=O)[O-])n2Cc1ccccc1	RecA intein inh 62.3 (no result: Mtb BioA inh) | GFP chromophore 17.4
CC1=NN(c2ccc(C(=O)O)c(N)c2)C(=O)C1	RecA intein inh 69 (no result: Mtb BioA inh) | GFP chromophore 2.6
COc1cccc(C(=O)Nc2nc(SCc3ccc(Cl)cc3)n[nH]2)c1	RecA intein inh 39 | GFP chromophore inactive
CSc1nnc(NC(=O)c2nc(S(=O)(=O)Cc3cccc(C)c3)ncc2Cl)s1	RecA intein inh 81.4 | GFP chromophore 18.2
CCOC(=O)CN1C(=O)N[C@@H](c2cccc(C(F)(F)F)c2)C(C(C)=O)=C1C	RecA intein inh 34.9 (no result: TcdB GH inh) | GFP chromophore inactive
COC(=O)c1ccc(OC(=O)c2cccs2)cc1	none (no result: Mtb BioA inh)
CN(C)C(=O)c1cc(C(=O)c2ccc(F)cc2F)c[nH]1	none
CN(C)c1ccc2nsnc2c1[N+](=O)[O-]	RecA intein inh 31.8 | GFP chromophore inactive
Cc1cccc(NC2=C(NC(=O)c3ccccc3)C(=O)c3ccccc3C2=O)c1	RecA intein inh 72 (no result: TcdB GH inh) | GFP chromophore 6.5
O=C(NCc1ccc2c(c1)OCO2)c1nc(S(=O)(=O)Cc2ccccc2)ncc1Cl	RecA intein inh 53 | GFP chromophore 14
COc1ccc2c3c([nH]c2c1)[C@H](CO)N(C(=O)Cc1ccccc1)CC31CN(C)C1	none (no result: Mtb UGM inh, Rv3671c protease, Mtb BioA inh, FadD28 binding, RecA intein inh)
CCOC(=O)c1nnn(-c2nonc2N)c1-c1cccc2ccccc12	none (no result: TcdB GH inh)
COCC(=O)N1CCC2(CC1)CN(C(=O)CN1CCOCC1)[C@H](CO)c1c2c2ccc(OC)cc2n1C	none (no result: Mtb UGM inh, Rv3671c protease, Mtb BioA inh, FadD28 binding, RecA intein inh)
O=C(Cc1ccccc1)c1c[nH]c(C(=O)C(Cl)(Cl)Cl)c1	RecA intein inh 69 | GFP chromophore 37
CCNC(=O)C[C@H]1CC[C@H]2[C@H](COc3ccc(NC(=O)c4ccc(F)c(F)c4)cc3C(=O)N2C)O1	none (no result: Mtb UGM inh, Rv3671c protease, FadD28 binding, RecA intein inh)
C[C@@H]1CN([C@@H](C)CO)C(=O)c2cc(NS(C)(=O)=O)ccc2O[C@H]1CN(C)Cc1ccc2c(c1)OCO2	none (no result: Mtb UGM inh, Rv3671c protease, FadD28 binding, RecA intein inh)
CCn1c(C)cc2c(c1=O)C(c1ccc3c(c1)OCO3)C(C#N)=C(N)O2 (stereo not given)	none (no result: TcdB GH inh)
O=C(NCc1ccccc1)c1ccc2c(=O)n(CC3CCCO3)c(=S)[nH]c2c1 (stereo not given)	none (no result: TcdB GH inh)
O=C(N/N=C/c1ccc(OC(=O)c2ccco2)cc1)c1ccc[n+]([O-])c1	RecA intein inh 31.7 | GFP chromophore inactive
CCOc1ccccc1NC(=O)c1nc(S(=O)(=O)Cc2cccc(C)c2)ncc1Cl	none
